CYP2C19 inh = blocks human cytochrome P450 2C19. CYP2C19 Supersomes, luciferin-H EGE luminescence, 30 min. actives 21% (n = 96,000). inhibition, % at 5 µM. P33261. AID 778;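 active = CYP2C19 inhibition above a set limit at 5 µM in the primary screen, cut at about 50% in these data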;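 also: plate controls were negative control wells for no effect and 2.5 mM tranylcypromine positive control for full effect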
CYP2C9 inhib = inhibitors of human CYP2C9 | CYP2C9 Supersomes, luciferin-H conversion, luminescence | inhibition, % at 5 µM | AID 777 | P11712 | actives 20% (n = 96,000);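 active = blocking of liver enzyme CYP2C9 beyond about 50% at 5 µM, limit read from the data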
Target sequence (P11712 whole entry, looked up): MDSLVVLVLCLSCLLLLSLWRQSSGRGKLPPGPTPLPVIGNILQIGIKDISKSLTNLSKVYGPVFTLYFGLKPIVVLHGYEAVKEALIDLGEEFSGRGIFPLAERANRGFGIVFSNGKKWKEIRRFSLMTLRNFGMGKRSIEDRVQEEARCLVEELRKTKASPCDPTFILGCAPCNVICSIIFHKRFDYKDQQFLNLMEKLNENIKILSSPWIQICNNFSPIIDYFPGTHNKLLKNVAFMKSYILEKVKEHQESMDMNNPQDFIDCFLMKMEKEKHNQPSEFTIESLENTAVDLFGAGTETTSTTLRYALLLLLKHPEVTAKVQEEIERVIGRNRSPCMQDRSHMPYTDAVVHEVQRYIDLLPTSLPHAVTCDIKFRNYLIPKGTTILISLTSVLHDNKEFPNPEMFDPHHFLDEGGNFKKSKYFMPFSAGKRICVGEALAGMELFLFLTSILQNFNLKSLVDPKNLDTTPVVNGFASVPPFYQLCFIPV
CYP2C9 activ = CYP2C9 (human) activation; P11712; recombinant CYP2C9, luciferin-H conversion, luminescence; stronger effect = higher value; factor 1 = untreated enzyme, 0 = blocked; activation factor at 5 µM; actives 1.4% (n = 96,000);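 active = activation factor of 2 or more for CYP2C9 at a 5 µM dose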;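 also: 0 = sulfaphenazole-blocked wells and 1 = vehicle-only wells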
CYP2C19 act = increases human CYP2C19 enzyme activity | AID 1025 | 96,000 tested, under 10 active | activation factor at 5 µM | recombinant CYP2C19, luciferin-H EGE luminescence; stronger effect = higher value; 0 = fully inhibited enzyme, 1 = untreated enzyme | P33261;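 active = activation factor of at least 2 at 5 µM in the primary screen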;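 also: 0 = wells with 2.5 mM tranylcypromine and 1 = vehicle-only wells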
PLAP activator = activators of human placental alkaline phosphatase; actives 1.2% (n = 96,000); P05187; purified PLAP enzyme, luminescent substrate read-out; stronger effect = higher value; AID 696; activation fold at 20 µM; in the data active = activation fold above about 2
An asterisk follows results filed as active; . = no result given. Hits are enriched below; roughly 31% of the tested compounds scored in any of these assays.

SMILES	CYP2C19 inh	CYP2C9 inhib	CYP2C9 activ	CYP2C19 act	PLAP activator
CN1C(=O)C(O)(CC(=O)c2cccc(-n3cccc3)c2)c2ccccc21 (stereo not given)	12	9	0.9	0.9	1.1
CC(Sc1nc(N2CCCCC2)c2c(c1C#N)CCCC2)C(=O)O (stereo not given)	31	90*	0.1	0.7	1.5
COc1cccc(C(C)NC(=O)Nc2cccc(C(F)(F)F)c2)c1 (stereo not given)	67*	46	0.5	0.3	0.8
Cc1ccc(NC(=S)NCc2cccs2)c(C)c1	73*	16	0.8	0.3	0.8
COC(=O)c1ccccc1NC(=O)c1nc2nc(C)cc(C(F)F)n2n1	5	-26	1.3	1	1.2
N#Cc1c2n(c3c(=O)n(Cc4ccc(Cl)cc4)cnc13)CCCCC2	99*	100*	0	0	1.5
CCC(=O)Nc1cccc(NC(=O)CSc2nnnn2Cc2ccccc2)c1	44	53*	0.5	0.6	1
CC(=O)Nc1nc(SCc2ccc(Cl)cc2Cl)n[nH]1	19	0	1	0.8	1
CCOC(=O)c1c(C)oc2c1c(C=NC1CCS(=O)(=O)C1)c(O)c1ccccc12 (stereo not given)	18	47	0.5	0.8	0.9
O=C(CC(C(=O)N1CCc2ccccc21)n1ccnc1)NCC1CCCO1 (stereo not given)	35	65*	0.3	0.6	1.1
COc1ccc(C)cc1S(=O)(=O)N(CC(=O)Nc1cccc([N+](=O)[O-])c1)c1cc(C)cc(C)c1	-2	93*	0.1	1	0.9
COc1ccc(OCCSc2n[nH]c(N)n2)cc1	45	25	0.8	0.5	2.6*
c1ccc(CNc2nc3ccccc3n3cnnc23)cc1	28	20	0.8	0.7	0.9
O=C(CN1CCN(c2ccccc2)CC1)Nc1ccc(OCc2ccccc2)cc1	7	29	0.7	0.9	0.9
CCOC(=O)c1c(C)[nH]c(C(=O)Nc2ccc3c(c2)OCO3)c1C	86*	34	0.7	0.1	0.8
CCn1c(=N)c(C(=O)OC)cc2c(=O)n3ccccc3nc21	63*	-18	1.2	0.4	1.1
O=C(c1cncc(Br)c1)N1CCCc2ccccc21	62*	40	0.6	0.4	0.9
COc1ccc(-n2nnnc2SCC(=O)Nc2nnc(C)s2)cc1OC	39	45	0.6	0.6	1
Cc1cc(C)cc(N2C(=O)CC(N(C(=O)c3ccco3)c3cc(C)cc(C)c3)C2=O)c1 (stereo not given)	44	62*	0.4	0.6	1.2
Cc1cc(Cl)ccc1OCC(=O)NCCCN1CCOCC1	42	-1	1	0.6	1.6
CC1(C)CC(=O)C2=C(C1)N(c1ccc(F)cc1)C(=O)CC2c1ccsc1 (stereo not given)	63*	5	1	0.4	0.9
CCC(C)n1cnc2c(=O)oc3ccccc3c21 (stereo not given)	32	16	0.8	0.7	0.9
COc1cc2c(cc1OC)C(=S)NC(C)(C)C2	14	16	0.8	0.9	0.8
CCOC(=O)c1c(C)[nH]c(C(=O)CN2C(=O)NC(CC)(c3ccccc3)C2=O)c1C (stereo not given)	64*	67*	0.3	0.4	1.6
CCCCC(=O)Nc1ccc(Br)cn1	57*	12	0.9	0.4	0.9
SMILES	CYP2C19 inh	CYP2C9 inhib	CYP2C9 activ	CYP2C19 act	PLAP activator
CCN(CC)S(=O)(=O)c1cccc(-c2nnc(SCC(=O)c3ccc(Cl)s3)n2C)c1	71*	89*	0.1	0.3	1.5
N#Cc1nc(-c2ccccc2F)oc1NC1CCCCC1	33	28	0.7	0.7	1
COc1ccc(Cl)cc1NC(=O)CN(c1ccccc1)S(=O)(=O)N(C)C	81*	-35	1.4	0.2	1.1
COc1ccc(CNC(=O)C(c2ccc(C)cc2)N(Cc2cccs2)C(=O)c2ccc3c(c2)OCCO3)cc1 (stereo not given)	66*	49	0.5	0.3	1.1
COc1ccccc1-c1cc(C(=O)N/N=C/C=C/c2ccccc2[N+](=O)[O-])c2ccccc2n1	21	66*	0.3	0.8	1.7
COc1ccc(C)cc1-n1c(SCC(=O)Nc2cc(C)on2)nc2sc(C)c(C)c2c1=O	4	10	0.9	1	1.5
COCCNc1ncnc2c1cnn2Cc1ccc(Cl)cc1	82*	-15	1.2	0.2	1.1
Cn1c(=O)c2c(nc(NCc3cccnc3)n2Cc2ccc(Cl)cc2)n(C)c1=O	54*	70*	0.3	0.5	1.1
Nc1cc(=O)[nH]c(SCc2ccc(Cl)cc2)n1	16	-7	1.1	0.8	1.4
COc1ccc(C2OC34CCCCC3C(C#N)(C#N)C2(C#N)C(=N)O4)cc1 (stereo not given)	16	10	0.9	0.8	1
CC(=O)Nc1nonc1NC(=O)CSc1ncn[nH]1	4	18	0.8	1	1.4
CCOc1ccc(OCC(=O)N2CCOCC2)cc1	30	-11	1.1	0.7	0.9
CCOC(=O)N1CCc2c(sc(NC(=O)c3ccc(Cl)s3)c2C(N)=O)C1	19	44	0.6	0.8	1.2
CCN(CC)C(=O)CSc1nnc(CCN)o1	48	53*	0.5	0.5	1.2
Cc1ccc(C(=O)Nc2cnc3sc(C)nn3c2=O)cc1	-16	-11	1.1	1.2	1
CC(=O)/C(=N/Nc1ccccc1C)N1CCOCC1	17	-3	1	0.8	1
Cc1nn(C)c(C(=O)NNC(=S)Nc2ccc(F)cc2)c1[N+](=O)[O-]	8	52*	0.5	0.9	.
COc1ccc(-n2c(Cc3cccn3C)nnc2SCC(=O)NCc2ccccc2Cl)cc1	4	26	0.7	1	1.7
O=C(Cc1ccc(-n2cccc2)cc1)NCc1cccs1	5	31	0.7	1	0.9
COc1ccc(Sc2cnn(-c3ccccc3)c(=O)c2Cl)cc1	35	85*	0.1	0.6	1
COc1cccc(-n2ccnc2SCC(=O)Nc2cc(OC)ccc2OC)c1	89*	-20	1.2	0.1	1
COc1ccc(CN2C(=O)C3C4C=CC(C4)C3C2=O)cc1 (stereo not given)	16	8	0.9	0.8	1
O=C(CSc1nncn1-c1ccccc1)NCc1cccs1	27	13	0.9	0.7	0.7
CCOC(=O)COc1ccc(S(=O)(=O)Nc2ccc(C)cc2)cc1	20	59*	0.4	0.8	1.2
Cc1cccc(CSCCNC(=O)c2ccc(N(C)S(=O)(=O)c3ccccc3)cc2)c1	61*	89*	0.1	0.4	0.9
OC(COc1ccc2ccccc2c1)Cn1ccnc1 (stereo not given)	100*	98*	0	0	1.5
N#Cc1ccc(CSc2nnc(NC(=O)CN3C(=O)C4CC=CCC4C3=O)s2)cc1 (stereo not given)	13	20	0.8	0.9	1.5
